What all share (conditions): modulator concentration 10 µM
The subject of assay [1] is RAW-Dual (murine macrophage reporter line). The experiment in a line: NF-kB reporter (SEAP) activity fold change vs agonist alone; higher = enhanced NF-kB activity. In short, it runs like this: (§1)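 Overnight stimulation with a PRR agonist followed pre-incubation for 1 hour at 37 °C with compound at 10 μM final. This was done in RAW-Dual murine macrophage reporter cells seeded at 50 000 per well in 384-well plates. NF-κB (SEAP, QUANTI-Blue absorbance at 620 nm) and IRF (Lucia luciferase, QUANTI-Luc luminescence) were read from the supernatant. Each reporter's fold change relative to the mean agonist-only control on the same plate was averaged over replicate plates.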

Assay [2] shares this test system. Put plainly: IRF reporter (Lucia luciferase) activity fold change vs agonist alone; higher = enhanced IRF activity. The essentials: as §1
For assay [3] the test system is unchanged. The experiment in a line: viability score (confluency relative to resting cells, overnight) (fraction); higher = more viable, active = viable (0.7 or more). The essentials:
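RAW-Dual macrophages in 384-well plates were treated overnight with compound at 10 μM final. IncuCyte imaging recorded confluency, and IncuCyte software built two confluency masks across every imaged well. The viability score expresses confluency relative to resting cells and was judged against a cutoff, which a compound met only if both masks exceeded 70% of resting cells.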

Setting [4] is: agonist: CpG ODN 1826 0.5 ug/mL.

± gives the standard deviation.

As to `Fc1ccc(Nc2nc(NN=Cc3c[nH]nc3-c3ccccc3)nc(N3CCOCC3)n2)cc1`, the NF-kB reporter turned out to be 0.537 ± 0.044 in assay [1] (setting [4]), 0.981 ± 0.071 in assay [1] (agonist: LPS 0.1 ug/mL) and 2.12 ± 0.2 in assay [1] (agonist: MPLA […]). In addition, the IRF reporter in assay [2] (agonist: 3'3'-cGAMP 10 ug/mL) stood at 1 ± 0.1; in assay [2] (agonist: LPS 0.1 ug/mL), 1.57 ± 0.21; in assay [2] (agonist: MPLA […]) it was 2.78 ± 0.4. Moreover, the viability score in assay [3] is 0.875 (active).

On to `CCOC(=O)C(CCc1ccccc1)NC(C)C(=O)N1Cc2ccccc2CC1C(=O)O.Cl` (stereo not given), for which the NF-kB reporter in assay [1] (setting [4]) turned out to be 1.27 ± 0.31; in assay [1] (agonist: LPS 0.1 ug/mL), 1.05 ± 0.057; in assay [1] (agonist: MPLA […]), 0.977 ± 0.072. The figures for the IRF reporter in assay [2] (agonist: 3'3'-cGAMP 10 ug/mL), in assay [2] (agonist: LPS 0.1 ug/mL) and in assay [2] (agonist: MPLA […]) were 0.955 ± 0.046, 1.22 ± 0.14 and 1.3 ± 0.13, respectively. Further, in assay [3], the viability score is 0.997 (active).

Regarding `COC(=O)C1=C(C)N(C)C(C)=C(C(=O)OC)C1c1ccc(-c2ccccc2)cc1`, the NF-kB reporter in assay [1] (setting [4]) was 0.873 ± 0.069; in assay [1] (agonist: LPS 0.1 ug/mL), 0.943 ± 0.057; in assay [1] (agonist: MPLA […]), 0.939 ± 0.06. Moreover, the IRF reporter in assay [2] (agonist: 3'3'-cGAMP 10 ug/mL) amounted to 0.989 ± 0.03; in assay [2] (agonist: LPS 0.1 ug/mL), 1.06 ± 0.16; in assay [2] (agonist: MPLA […]) it was 0.905 ± 0.19. Further, the viability score in assay [3] is 1 (active).

`Cc1sc2ncnc(Nc3ccc(F)cc3)c2c1C`: the figures for the NF-kB reporter in assay [1] (setting [4]), in assay [1] (agonist: LPS 0.1 ug/mL) and in assay [1] (agonist: MPLA […]) were 0.813 ± 0.035, 0.948 ± 0.11 and 1.22 ± 0.071, respectively. The IRF reporter amounted to 0.739 ± 0.034 in assay [2] (agonist: 3'3'-cGAMP 10 ug/mL), 0.935 ± 0.19 in assay [2] (agonist: LPS 0.1 ug/mL) and 1.07 ± 0.27 in assay [2] (agonist: MPLA […]). For the same compound, the viability score in assay [3] is 0.981 (active).

For `CC1=C(C(=O)Nc2ccc(C)cn2)C(c2ccccc2Cl)C2=C(CCCC2=O)N1` (stereo not given), the NF-kB reporter in assay [1] (setting [4]) amounted to 1.01 ± 0.12; in assay [1] (agonist: LPS 0.1 ug/mL) it was 0.983 ± 0.062; in assay [1] (agonist: MPLA […]), 0.847 ± 0.053. For the same compound, the results for the IRF reporter in assay [2] (agonist: 3'3'-cGAMP 10 ug/mL), in assay [2] (agonist: LPS 0.1 ug/mL) and in assay [2] (agonist: MPLA […]) were 1.02 ± 0.034, 1.43 ± 0.12 and 1.1 ± 0.08, respectively. Besides, in assay [3], the viability score was 1.01 (active).

As to `CCc1ccc2oc(-c3ccc(NC(=O)c4ccc(C)c([N+](=O)[O-])c4)cc3)nc2c1`, the NF-kB reporter in assay [1] (setting [4]) turned out to be 1.02 ± 0.08; in assay [1] (agonist: LPS 0.1 ug/mL), 1.04 ± 0.059; in assay [1] (agonist: MPLA […]), 0.931 ± 0.089. Besides, the IRF reporter in assay [2] (agonist: 3'3'-cGAMP 10 ug/mL) is 1 ± 0.025; in assay [2] (agonist: LPS 0.1 ug/mL), 1.6 ± 0.22; in assay [2] (agonist: MPLA […]), 1.33 ± 0.16. Also, the viability score in assay [3] is 1.01 (active).

On to `O=C1OC(c2ccc3ccccc3c2)=NC1=Cc1ccc(Br)c([N+](=O)[O-])c1`, for which the NF-kB reporter in assay [1] (setting [4]) came to 0.963 ± 0.15; in assay [1] (agonist: LPS 0.1 ug/mL), 0.878 ± 0.08; in assay [1] (agonist: MPLA […]) it was 0.896 ± 0.1. In addition, the IRF reporter in assay [2] (agonist: 3'3'-cGAMP 10 ug/mL) came to 0.861 ± 0.04; in assay [2] (agonist: LPS 0.1 ug/mL) it was 1.16 ± 0.11; in assay [2] (agonist: MPLA […]), 1.19 ± 0.24. In addition, the viability score in assay [3] was 0.998 (active).

`CC12CC3CC(C)(C1)CC(CNC(=O)c1ccc([N+](=O)[O-])cc1)(C3)C2`: the NF-kB reporter in assay [1] (setting [4]) came out at 1.1 ± 0.1; in assay [1] (agonist: LPS 0.1 ug/mL), 0.895 ± 0.065; in assay [1] (agonist: MPLA […]), 0.957 ± 0.09. Besides, the values for the IRF reporter in assay [2] (agonist: 3'3'-cGAMP 10 ug/mL), in assay [2] (agonist: LPS 0.1 ug/mL) and in assay [2] (agonist: MPLA […]) were 0.999 ± 0.032, 1.38 ± 0.22 and 1.48 ± 0.37, respectively. In addition, the viability score in assay [3] is 1 (active).

Regarding `CCOc1ccc(CC(=O)NC2(c3nc(-c4ccccc4)no3)CCCCC2)cc1OCC`, the NF-kB reporter was determined as 0.697 ± 0.031 in assay [1] (setting [4]), 1.02 ± 0.095 in assay [1] (agonist: LPS 0.1 ug/mL) and 0.93 ± 0.058 in assay [1] (agonist: MPLA […]). Also, the IRF reporter in assay [2] (agonist: 3'3'-cGAMP 10 ug/mL) worked out at 1.03 ± 0.049; in assay [2] (agonist: LPS 0.1 ug/mL) it was 1.24 ± 0.32; in assay [2] (agonist: MPLA […]), 1.3 ± 0.37. For the same compound, in assay [3], the viability score is 0.979 (active).

For the compound `CC1CC(OC(=O)C(O)c2ccccc2)CC(C)(C)C1` (stereo not given), the figures for the NF-kB reporter in assay [1] (setting [4]), in assay [1] (agonist: LPS 0.1 ug/mL) and in assay [1] (agonist: MPLA […]) were 0.872 ± 0.037, 1.02 ± 0.11 and 1.11 ± 0.18, respectively. The IRF reporter in assay [2] (agonist: 3'3'-cGAMP 10 ug/mL) is 1 ± 0.051; in assay [2] (agonist: LPS 0.1 ug/mL) it was 1.25 ± 0.25; in assay [2] (agonist: MPLA […]) it was 1.48 ± 0.5. In addition, the viability score in assay [3] was 1.01 (active).

For `Cc1c(OCC(=O)OC(C)C)ccc2c3c(c(=O)oc12)CCCC3`, the NF-kB reporter in assay [1] (setting [4]) amounted to 0.794 ± 0.063; in assay [1] (agonist: LPS 0.1 ug/mL), 0.883 ± 0.14; in assay [1] (agonist: MPLA […]) it was 1.21 ± 0.12. The results for the IRF reporter in assay [2] (agonist: 3'3'-cGAMP 10 ug/mL), in assay [2] (agonist: LPS 0.1 ug/mL) and in assay [2] (agonist: MPLA […]) were 0.949 ± 0.086, 1.49 ± 0.095 and 1.71 ± 0.24, respectively. The viability score in assay [3] was 1.01 (active).

As to `COc1ccc2nc(NCCCn3ccnc3)sc2c1`, the NF-kB reporter stood at 0.921 ± 0.07 in assay [1] (setting [4]), 1.02 ± 0.11 in assay [1] (agonist: LPS 0.1 ug/mL) and 1.04 ± 0.1 in assay [1] (agonist: MPLA […]). Further, the IRF reporter in assay [2] (agonist: 3'3'-cGAMP 10 ug/mL) is 0.836 ± 0.034; in assay [2] (agonist: LPS 0.1 ug/mL), 1.15 ± 0.14; in assay [2] (agonist: MPLA […]), 1.25 ± 0.2. In addition, the viability score in assay [3] was 0.985 (active).

In the case of `CC(C)OCc1ccc(C(=O)Nc2nnc(C(C)C)s2)o1`, the NF-kB reporter in assay [1] (setting [4]) amounted to 0.988 ± 0.1; in assay [1] (agonist: LPS 0.1 ug/mL), 1 ± 0.079; in assay [1] (agonist: MPLA […]), 0.961 ± 0.15. The results for the IRF reporter in assay [2] (agonist: 3'3'-cGAMP 10 ug/mL), in assay [2] (agonist: LPS 0.1 ug/mL) and in assay [2] (agonist: MPLA […]) were 0.986 ± 0.051, 1.11 ± 0.068 and 1.05 ± 0.08, respectively. For the same compound, in assay [3], the viability score is 1.01 (active).

For the compound `COc1ccc(CNC23CC4CC(CC(C4)C2)C3)cc1OC`, the values for the NF-kB reporter in assay [1] (setting [4]), in assay [1] (agonist: LPS 0.1 ug/mL) and in assay [1] (agonist: MPLA […]) were 0.937 ± 0.072, 0.899 ± 0.13 and 0.891 ± 0.092, respectively. Moreover, the IRF reporter in assay [2] (agonist: 3'3'-cGAMP 10 ug/mL) was found to be 0.959 ± 0.03; in assay [2] (agonist: LPS 0.1 ug/mL), 1.1 ± 0.23; in assay [2] (agonist: MPLA […]), 1.1 ± 0.17. For the same compound, the viability score in assay [3] is 1.01 (active).

Turning to `CN(C)c1nc(CNS(C)(=O)=O)nc(N2CCOCC2)n1`, the figures for the NF-kB reporter in assay [1] (setting [4]), in assay [1] (agonist: LPS 0.1 ug/mL) and in assay [1] (agonist: MPLA […]) were 0.908 ± 0.047, 0.916 ± 0.091 and 1.02 ± 0.071, respectively. Further, the results for the IRF reporter in assay [2] (agonist: 3'3'-cGAMP 10 ug/mL), in assay [2] (agonist: LPS 0.1 ug/mL) and in assay [2] (agonist: MPLA […]) were 1.08 ± 0.049, 1.07 ± 0.18 and 1.14 ± 0.38, respectively. In assay [3], the viability score was 1.02 (active).
